The panel holds about 79,000 compounds, 15% with a hit somewhere; the sample as a whole holds those more often. Values without a mark were called inactive. Activity calls are given as the source filed them. No stated cut-off is given here; in the data, active means growth inhibition above about 70%; inactive means the rest.
How the values were obtained:
[1] = NCI Yeast Anticancer Drug Screen. Data for the rad50 strain (AID 155);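 further: 0% = growth of vehicle-only cultures of the same strain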; conditions: S. cerevisiae rad50 strain growth inhibition, hits give high values
Method in brief: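 Compounds were tested on a yeast strain with an engineered DNA damage repair alteration; the reported value is growth inhibition normalised to vehicle treatment.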

[2] = NCI Yeast Anticancer Drug Screen. Data for the mec2-1 strain (AID 157); conditions: S. cerevisiae mec2-1 strain, hits give high values
Method in brief: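 mec2-1 yeast strain, carrying an alteration in DNA damage repair or cell cycle control, was exposed to compounds; growth inhibition was measured relative to vehicle-treated controls.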

[3] = NCI Yeast Anticancer Drug Screen. Data for the sgs1 mgt1 strain (AID 161);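 further: 0% = growth of cultures given vehicle only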; conditions: S. cerevisiae sgs1 mgt1 strain, hits give high values
Method in brief: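 Growth of a repair-deficient yeast mutant was monitored after compound treatment and expressed as inhibition relative to vehicle-treated cultures.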

[4] = NCI Yeast Anticancer Drug Screen. Data for the cln2 rad14 strain (AID 165);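 further: 0% = growth equal to vehicle treated cultures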; conditions: S. cerevisiae cln2 rad14 strain, hits give high values
Method in brief: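 Yeast carrying cln2 and rad14 alterations (cell cycle control and DNA damage repair) were exposed to compounds. Growth inhibition was measured against vehicle-treated controls.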

[5] = NCI Yeast Anticancer Drug Screen. Data for the bub3 strain (AID 167); conditions: S. cerevisiae bub3 mutant strain, hits give high values
Method in brief: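 Growth of a checkpoint-deficient yeast mutant is measured after compound exposure. Values represent inhibition relative to vehicle.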

[6] = NCI Yeast Anticancer Drug Screen. Data for the mlh1 rad18 strain (AID 175); conditions: S. cerevisiae mlh1 rad18 strain growth inhibition, hits give high values
Method in brief: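 Growth inhibition of the yeast strain was measured after compound exposure and expressed relative to vehicle-treated controls. The strain carries defined defects in DNA damage repair.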

[7] = at 5.0 µM (retest, dose inferred, filed as 0.5)
[8] = at 50.0 µM (retest, dose inferred, filed as 5.0)

| SMILES | growth inhibition [1, 7] | growth inhibition [1, 8] | growth inhibition ([1]; at 50.0 µM) | growth inhibition [2, 7] | growth inhibition [2, 8] | growth inhibition ([2]; at 50.0 µM) | growth inhibition [3, 7] | growth inhibition [3, 8] | growth inhibition ([3]; at 50.0 µM) | growth inhibition [4, 7] | growth inhibition [4, 8] | growth inhibition ([4]; at 50.0 µM) | growth inhibition [5, 7] | growth inhibition [5, 8] | growth inhibition ([5]; at 50.0 µM) | growth inhibition [6, 7] | growth inhibition [6, 8] | growth inhibition ([6]; at 50.0 µM) |
| --- | --- | --- | --- | --- | --- | --- | --- | --- | --- | --- | --- | --- | --- | --- | --- | --- | --- | --- |
| FC(F)(F)C(F)(F)C1(F)C(F)(F)C(F)(F)C(F)(F)C(F)(F)C1(F)F | -1% | -2% | 99.7% (active) | -2% | 1% | 99.5% (active) | -1% | -3% | 99.6% (active) | 1% | -8% | 97.2% (active) | 3% | 4% | 99.5% (active) | 2% | -2% | 99.2% (active) |
| O=C(O)/C=C/C(=O)NNc1nc2ccccc2s1 | -4% | -1% | 23.1% | -9% | 2% | -5.25% | 0% | -25% | 50.3% | -25% | 1% | 23.1% | -31% | -21% | -13.2% | -7% | 20% | 70.2% (active) |
| O=C1OC(C2OC(=O)C(=O)C2C(=O)c2ccc([N+](=O)[O-])cc2)C(C(=O)c2ccc([N+](=O)[O-])cc2)C1=O (configuration not stated) | 5% | 57% | 91.6% (active) | 14% | 44% | 59.1% | 10% | 86% (active) | 91.5% (active) | 11% | 22% | 64.2% | 5% | 39% | 56.6% | 6% | 53% | 96.5% (active) |
| Cc1cc(N/N=C(\c2ccccc2)c2ccccn2)nc2ccccc12 | 33% | 91% (active) | 96.9% (active) | 10% | 91% (active) | 97.8% (active) | 14% | 83% (active) | 96.5% (active) | -7% | 69% | 97.6% (active) | 19% | 90% (active) | 97.4% (active) | 25% | 92% (active) | 97.5% (active) |
| COc1ccc(CCNC(=S)/N=C\C(C(=O)c2ccccc2)=C(\O)c2ccccc2)cc1OC | 1% | 95% (active) | 99% (active) | 0% | 93% (active) | 98.8% (active) | -2% | 75% (active) | 99% (active) | -25% | 98% (active) | 97.8% (active) | 0% | 99% (active) | 98.8% (active) | 3% | 97% (active) | 98.6% (active) |
| S=C(Nc1ccc(Cl)c(Cl)c1)SC1CCCCC1 | 17% | 96% (active) | 47.2% | 11% | 97% (active) | 64.2% | 11% | 98% (active) | 87.1% (active) | -1% | 95% (active) | 87.5% (active) | 17% | 96% (active) | 83.3% (active) | 20% | 96% (active) | 90% (active) |
| c1ccc2c(c1)ccc1c2ccc2sc3ccccc3[n+]21 | 71% (active) | 94% (active) | 92.3% (active) | 53% | 96% (active) | 53.9% | 59% | 93% (active) | 91.2% (active) | 62% | 92% (active) | 69.8% | 54% | 92% (active) | 73.5% (active) | 75% (active) | 96% (active) | 91.3% (active) |
| O=S(=O)(N=S(c1ccc(Cl)cc1)c1ccc(Cl)cc1)c1ccccc1 | 0% | 10% | 49.2% | -8% | 5% | -14.4% | -1% | 12% | 4.5% | 9% | 28% | -32.4% | 5% | 19% | 27.2% | 0% | 10% | 12.8% |
| CC(C)C(Sc1nc(-c2ccccc2)c(-c2ccccc2)[nH]1)c1n[nH]c(=S)n1-c1ccccc1 (configuration not stated) | -1% | 97% (active) | 95.8% (active) | 12% | 98% (active) | 97.1% (active) | -13% | 98% (active) | 96.8% (active) | -24% | 97% (active) | 94.3% (active) | -1% | 98% (active) | 96.9% (active) | -3% | 97% (active) | 95.9% (active) |
| COc1ccc2nccc(C(=O)CBr)c2c1 | 24% | 23% | 92% (active) | 32% | -5% | 93% (active) | 61% | 20% | 97.4% (active) | -1% | 10% | 31.3% | 13% | 34% | 97.2% (active) | 31% | 37% | 96.6% (active) |
| CN1C(C)(C)CC(O)(C#N)CC1(C)C | 4% | 99% (active) | 98.6% (active) | 2% | 99% (active) | 99.7% (active) | 1% | 99% (active) | 99.3% (active) | -6% | 97% (active) | 99.2% (active) | -7% | 99% (active) | 99.5% (active) | 12% | 99% (active) | 99.4% (active) |
| COC(=O)C(CCC(=O)Cc1ccccc1)N1C(=O)c2ccccc2C1=O (configuration not stated) | 6% | 67% | 70% | 1% | 91% (active) | 56.9% | 16% | 87% (active) | 81.6% (active) | 10% | 43% | 1.4% | 8% | 86% (active) | 76% (active) | 16% | 89% (active) | 88% (active) |
| CCCCCCCCCCCCCCCCS(=O)(=O)Cl | 40% | 96% (active) | 61.5% | 46% | 98% (active) | 32.2% | 57% | 77% (active) | 59.8% | 31% | 73% (active) | -6.35% | 69% | 78% (active) | 46.7% | 43% | 99% (active) | 53.8% |
| CC1(C)NC(=O)C(C)(C)NC1=O | 4% | -2% | -12.9% | 1% | 2% | 5.8% | 0% | -1% | -7.4% | 2% | 3% | -19.9% | 4% | -2% | 48% | 3% | 3% | -14.8% |
| Cc1cc(C)c(Cc2ccccc2O)cc1Cc1ccccc1O | 33% | 47% | 90.5% (active) | 35% | 46% | 91.7% (active) | 80% (active) | 97% (active) | 92.5% (active) | 65% | 99% (active) | 90.7% (active) | 87% (active) | 98% (active) | 90.1% (active) | 34% | 38% | 89.7% (active) |
| O=[N+]([O-])c1ccccc1C(c1ccc2ccccc2c1O)N1CCOCC1 (configuration not stated) | 99% (active) | 95% (active) | 97.5% (active) | 100% (active) | 97% (active) | 97.8% (active) | 99% (active) | 98% (active) | 94.8% (active) | 78% (active) | 96% (active) | 97% (active) | 99% (active) | 97% (active) | 95.8% (active) | 98% (active) | 97% (active) | 95.4% (active) |
| C/C(=N/O)C1CC(CCC2([N+](=O)[O-])CCC(C)(O)C(/C(C)=N/O)C2)([N+](=O)[O-])CCC1(C)O (configuration not stated) | 0% | -8% | 12.7% | 3% | -1% | 11.3% | -1% | -4% | -7.15% | 5% | -12% | 15.3% | 3% | -2% | 90.5% (active) | 1% | 0% | 19.9% |
| COc1ccccc1CN1CCCN(Cc2ccccc2OC)C1c1cc(Cl)cc(Cl)c1O | 16% | 93% (active) | 69.2% | 11% | 100% (active) | 15.3% | 19% | 99% (active) | 97.5% (active) | -2% | 97% (active) | 6.2% | 4% | 98% (active) | 9.3% | 52% | 99% (active) | 78.6% (active) |
| CCc1cccc(CC)c1NC(=O)C(C#N)C1=C(Cl)C(=O)c2ccccc2C1=O (configuration not stated) | 63% | 97% (active) | 89.8% (active) | 92% (active) | 98% (active) | 93.5% (active) | 73% (active) | 99% (active) | 90% (active) | 36% | 99% (active) | 91.3% (active) | 67% | 99% (active) | 92.1% (active) | 75% (active) | 96% (active) | 90.5% (active) |

From PubChem BioAssay (NCI)
